Assay results: PubChem BioAssay (NCI)
This is part of a sample that, as a whole, favours compounds with a hit. Of some 79,000 tested, about 15% had one in any assay. Active and inactive are the calls of the source. Cut-off read from the data, not from the text of the source: active = growth inhibition above about 70%; inactive = the rest.

assay: NCI Yeast Anticancer Drug Screen. Data for the mec2-1 strain (AID 157); settings: S. cerevisiae mec2-1 strain, at 50.0 µM, hits give high values
Procedure: Growth inhibition of yeast strains with defined genetic alterations is measured as a screen for potential anti-cancer activity. Selected strains with alterations in DNA damage repair or cell cycle control were exposed to compounds and growth inhibition was measured relative to vehicle treated controls. The strain used in this assay is mec2-1

| SMILES | growth inhibition |
| --- | --- |
| c1ccc(CC[n+]2ccncc2)cc1 | 6.8% (inactive) |
| C=CCSc1ncnc2nc[nH]c12 | -1.3% (inactive) |
| O=C(c1ccccc1)N1CC2CCC1CN2C(=O)c1ccccc1 | 15.2% (inactive) |
| CCOc1ccccc1/C=C(\C#N)c1cccc(Cl)c1 | 9.75% (inactive) |
| N#CCC1(O)c2ccccc2-c2ccccc21 | 7.45% (inactive) |
| Cc1ccc(N=Cc2cc(Br)ccc2O)cc1Cl | 99% (active) |
| O=C1O/C(=C2/OC(=O)c3ccccc32)c2ccccc21 | -7.95% (inactive) |
| Nc1c(Cl)cc2c(c1Br)C(=O)c1ccccc1C2=O | -3.5% (inactive) |
| N#CC(=S)Nc1ccc(Cl)c(Cl)c1 | 27.9% (inactive) |
| C[C@H](OCc1ccccc1)C(=O)N1CCS(=O)(=O)N2CCC[C@@H]2C1=O | -19.1% (inactive) |
| O=CC(O)C(O)C(O)C(O)COC(=S)OCC(O)C(O)C(O)C(O)C=O (stereo not given) (tested in a mixture with another compound) | -10.1% (inactive) |
| O=C(NCN1CCOCC1)Nc1ccccc1 | 0.6% (inactive) |
| Cc1[nH]c(=O)[nH]c(=O)c1/C=C/C(=O)NC(CO)CS(C)=O (stereo not given) | -7.15% (inactive) |
| Cc1cccc(C[N+](C)(C)CCO)c1C | -13.2% (inactive) |
| O=C(CC(C(=O)c1cccs1)c1ccsc1)c1ccc(Cl)s1 (stereo not given) | -15% (inactive) |
| Cc1ccc(N(C(=O)CC(=O)NN)C(=O)c2ccccc2Cl)cc1 | -13.6% (inactive) |
| CCOC(=O)[n+]1c(C)ccc2ccccc21 | -10.9% (inactive) |
| C/C(CC(=O)Nc1ccc(Cl)cc1)=N\NC(N)=S | -4.65% (inactive) |
| NC(=O)Nc1cccc(C(=O)O)c1C(=O)O | -13.2% (inactive) |
| O=C(c1ccc(Cl)cc1)C(C(c1ccccc1[N+](=O)[O-])N1CCCCC1)N1CCCCC1 (stereo not given) | -0.3% (inactive) |

| SMILES | growth inhibition |
| --- | --- |
| CC1=CC(=O)/C(=C\c2ccc3c(c2)OCO3)C(C)(C)C1 | -8.45% (inactive) |
| NC(=O)C(Cc1ccccc1)NC(=O)C1CCCN1 (stereo not given) | 1.35% (inactive) |
| O=C(Nc1nccs1)c1c(O)nc2sccn2c1=O | -33% (inactive) |
| O=[N+]([O-])c1ccc(OP2(Oc3ccc([N+](=O)[O-])cc3)=NP(Oc3ccc([N+](=O)[O-])cc3)(Oc3ccc([N+](=O)[O-])cc3)=NP(Oc3ccc([N+](=O)[O-])cc3)(Oc3ccc([N+](=O)[O-])cc3)=NP(Oc3ccc([N+](=O)[O-])cc3)(Oc3ccc([N+](=O)[O-])cc3)=N2)cc1 | -7.9% (inactive) |
| O=C(O)/C=C/C(=O)Nc1ccccc1NC(=O)/C=C/C(=O)O | 16.2% (inactive) |
| O=C(O)C(Nc1ccccc1)c1ccccc1 (stereo not given) | 3.75% (inactive) |
| CCC1(C#N)N=C(c2ccccc2)c2ccccc2N1C(=O)Oc1ccccc1 (stereo not given) | 2.65% (inactive) |
| COc1ccc([N+](=O)[O-])cc1NC(=O)Nc1ccc(F)c([N+](=O)[O-])c1 | 3.4% (inactive) |
| CC1(C)C2CCC1(C)C(OC(=O)C1OC(O)C(O)C(O)C1O)C2 (stereo not given) | 24.9% (inactive) |
| COc1cc(C=O)cc([N+](=O)[O-])c1O | -9.75% (inactive) |
| CC1CN(C(=S)Nc2cccc3ccccc23)CC(C)O1 (stereo not given) | 36.5% (inactive) |
| Nc1cn(Cc2ccccc2)c2nc(/C=C3/C=CC=CC3=O)c(O)n12 | 1.75% (inactive) |
| Cc1cc(C)c(S(=O)(=O)O)cc1N | 2.1% (inactive) |
| CCOc1ccc2nc(NC(=O)/C(CC(=O)CC(C3=C(O)c4ccccc4CC3=O)c3ccccc3)=N\O)sc2c1 (stereo not given) | -7% (inactive) |
| Cc1ccc2snc(C(=O)O)c2c1[N+](=O)[O-] | 0.65% (inactive) |
| NC(=O)c1ccc(Cl)c([N+](=O)[O-])c1 | 2.85% (inactive) |
| Cc1ccc(OCC(=O)C2CSc3ccc(Cl)cc32)cc1 (stereo not given) | 33% (inactive) |
| COC1(OC)N=C(N)C2(C#N)C(C)=C3NCN(C)N=C3C12C#N (stereo not given) | 3.2% (inactive) |
| O=C(O)c1nn(-c2ccccc2)c2c1CSc1ccccc1-2 | 34.2% (inactive) |
| Cc1ccccc1NC(=O)CC(=O)N1N=C(N(CCC#N)c2ccccc2Cl)CC1c1ccccc1 (stereo not given) | -10% (inactive) |
